# Columns and labels:
# Settings in all cases: concentration: 1 μM,replicates: in singlicate; n = 1
# SNARK = test system: T1, SNARK
# T1 construct: gene NUAK2
# SNRK = test system: SNRK
# SRC = test system: SRC
# SRMS = test system: SRMS
# SRPK1 = test system: SRPK1
# SRPK2 = test system: SRPK2
# SRPK3 = test system: SRPK3
# STK16 = test system: STK16
# STK33 = test system: STK33
# STK35 = test system: STK35
# 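Note: KINOMEscan kinase panel screen.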
Compound,%Inh (SNARK) [%],%Inh (SNRK) [%],%Inh (SRC) [%],%Inh (SRMS) [%],%Inh (SRPK1) [%],%Inh (SRPK2) [%],%Inh (SRPK3) [%],%Inh (STK16) [%],%Inh (STK33) [%],%Inh (STK35) [%]
C[C@@H]1CCN(C(=O)N2CCCC2)C[C@@H]1N(C)c1ncnc2[nH]ccc12,61,18,0,0,8,3,14,0,0,0
Cn1ccc2ncnc(Oc3ccc(NC(=O)Nc4cc(C(C)(C)C)on4)c(Cl)c3)c21,0,13,44,0,80,0,0,2,64,30
COC(=O)Nc1nc2cc(Oc3ccc(NC(=O)Nc4cc(C(F)(F)F)ccc4Cl)cc3)ccc2[nH]1.Cl [GW697465],0,0,1,0,41,32,3,0,57,0
Cc1n[nH]c2cc(Nc3ccnc(Nc4cccc(CN5CCOCC5)c4)n3)ccc12 [GW682569],25,0,77,0,92.2,13,65,90.8,0,0
C[C@@H](Oc1cc(-n2cnc3cc(-c4ccncc4)ccc32)sc1C(N)=O)c1ccccc1Cl [GSK479719],95.4,3,26,0,89,0,64,46,1,0
CC(=O)Nc1nc2cnc(Nc3cc(NC(=O)c4cccc(CC(C)(C)C#N)c4)ccc3C)nc2s1,0,17,56,0,46,0,9,25,0,0
CC(C)c1nc(-c2cccc(NS(=O)(=O)c3ccccc3)c2)c(-c2ccnc(Nc3ccc4c(c3)CN(C)CC4)n2)s1 [GSK1649598],35,1,100,99.5,49,0,0,28,94.8,63
